The source of these data is PubChem BioAssay (EPA / NIEHS).

Inconclusive results are not listed. Active and inactive are the calls of the source. Rule for the calls: active = hit-call score of the fitted dose curve at least 0.9, where 1 is the maximum; inconclusive = response in the unintended direction; inactive = score below 0.9.

In test [1] the target is Estrogen receptor (Homo sapiens) + Estrogen receptor beta (Homo sapiens) (UniProt P03372+Q92731). As to the kind of experiment: OT_ER_ERaERb_1440: Odyssey Thera (OT) 24-hour HEK293T Protein-Complementation Assay for Estrogen Receptor-alpha/-beta Homodimer (AID 2283356).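 Note: heteromer of ER alpha and ER beta binding domains; hits raise reporter fluorescence and both agonists and antagonists give an increase.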 The method in brief:
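24 h exposure; HEK293T PCA cells with ERα/ERβ LBD fragments; signal rise in nuclear or whole-cell fluorescence over vehicle.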

The target of test [2] is Estrogen receptor beta (Homo sapiens) (UniProt Q92731). As to the kind of experiment: OT_ER_ERbERb_0480: Odyssey Thera (OT) 8-hour HEK293T Protein-Complementation Assay for Estrogen Receptor-beta/-beta Homodimer (AID 2283357).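 Note: active means signal gain over DMSO baseline.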 Summed up: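 Readout: increase in mean fluorescence intensity (nucleus for agonists; nucleus plus cytoplasm for antagonists) relative to DMSO, from a reporter-fragment complementation of human ER-beta LBD homodimer in HEK293T cells dosed 8 hours.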
Sequence of Estrogen receptor beta (Homo sapiens) (Q92731 whole entry, looked up, the tested form may be a part): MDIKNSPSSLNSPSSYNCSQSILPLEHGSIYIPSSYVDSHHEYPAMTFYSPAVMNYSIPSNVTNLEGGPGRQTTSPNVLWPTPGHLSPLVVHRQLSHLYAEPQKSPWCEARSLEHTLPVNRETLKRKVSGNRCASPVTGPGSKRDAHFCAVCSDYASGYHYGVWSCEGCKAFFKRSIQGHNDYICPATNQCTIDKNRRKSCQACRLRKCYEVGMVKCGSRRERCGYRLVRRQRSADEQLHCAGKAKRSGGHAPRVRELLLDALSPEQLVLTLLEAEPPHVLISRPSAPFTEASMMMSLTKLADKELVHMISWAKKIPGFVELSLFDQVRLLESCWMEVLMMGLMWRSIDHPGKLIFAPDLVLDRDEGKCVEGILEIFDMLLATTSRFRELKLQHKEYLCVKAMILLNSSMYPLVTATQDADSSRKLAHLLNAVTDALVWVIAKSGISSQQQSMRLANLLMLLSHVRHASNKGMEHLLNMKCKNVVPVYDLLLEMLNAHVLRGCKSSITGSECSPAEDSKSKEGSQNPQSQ

The target in test [3] is Nuclear receptor subfamily 1 group I member 2 (Homo sapiens) (UniProt O75469). Put plainly: NVS_NR_hPXR: NovaScreen (NVS) Nuclear Receptor Binding Assay for human Pregnane X Receptor (PXR) (AID 2283365).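 Note: a drop in FRET signal versus DMSO baseline means the compound binds.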 The method in brief:
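Read-out: TR-FRET, human PXR, 2 h post-dosing, cell-free. Loss of signal vs DMSO taken as binding activity; 25 uM primary, concentration series secondary.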

Test [4] concerns the target human Thyroid Receptor Alpha (TRa), THRA (gene 7067) (UniProt P10827). As to the kind of experiment: NVS_NR_hTRa_Antagonist: NovaScreen (NVS) Nuclear Receptor Binding Assay for human Thyroid Receptor Alpha Antagonism (TRa) (AID 2283362). The method in brief: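 In this biochemical format, receptor protein is dosed with chemical and read after 1 hour via AlphaLISA. Decreases from the DMSO baseline indicate antagonist activity; screening used 25 uM in duplicate before concentration-response confirmation.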

For test [5], the target named is human Peroxisome Proliferator-activated Receptor alpha (PPARa), PPARA (gene 5465) (UniProt Q07869). Put plainly: NVS_NR_hPPARa: NovaScreen (NVS) Nuclear Receptor Binding Assay for human Peroxisome Proliferator-activated Receptor alpha (PPARa) (AID 2283359).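 Note: activity means loss of TR-FRET signal versus DMSO baseline.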 The method in brief: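 Cell-free binding assay with extracted human protein, read by TR-FRET 1 h after chemical dosing. Loss of signal relative to DMSO baseline indicates binding. Primary screen used duplicate single concentration (25 uM); actives followed up in concentration series.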
Sequence of human Peroxisome Proliferator-activated Receptor alpha (PPARa), PPARA (gene 5465) (Q07869 whole entry, looked up): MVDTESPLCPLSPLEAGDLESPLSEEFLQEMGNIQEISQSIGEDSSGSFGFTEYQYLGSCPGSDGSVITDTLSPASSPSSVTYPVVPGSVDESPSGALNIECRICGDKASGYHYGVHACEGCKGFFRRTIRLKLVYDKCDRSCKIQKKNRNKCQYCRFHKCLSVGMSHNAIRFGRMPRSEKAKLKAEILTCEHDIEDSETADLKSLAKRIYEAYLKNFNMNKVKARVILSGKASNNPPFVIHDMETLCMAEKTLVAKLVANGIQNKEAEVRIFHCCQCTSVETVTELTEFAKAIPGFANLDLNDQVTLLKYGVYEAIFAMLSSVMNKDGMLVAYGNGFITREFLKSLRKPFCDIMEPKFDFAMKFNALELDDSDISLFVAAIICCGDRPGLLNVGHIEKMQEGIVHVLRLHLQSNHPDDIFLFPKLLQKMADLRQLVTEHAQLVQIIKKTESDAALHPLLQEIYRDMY

Test [6] addresses PGR (gene 5241) (UniProt P06401). As to the kind of experiment: NVS_NR_hPR: NovaScreen (NVS) Nuclear Receptor Binding Assay for human Progestron Receptor (PR) (AID 2283360).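 Note: active means loss of bound radioligand signal versus DMSO baseline.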 Summed up:
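Competitive displacement of a labelled radioligand from T47D-derived receptor protein is measured in a cell-free format. Initial testing uses 25 uM in duplicate, with positive and negative controls on every plate.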

For test [7], the target named is Glucocorticoid receptor (Homo sapiens) (UniProt P04150). Put plainly: NVS_NR_hGR: NovaScreen (NVS) Nuclear Receptor Binding Assay for human Glucocorticoid Receptor (GR) (AID 2283363). The procedure: NVS_NR_hGR is a biochemical, single-readout assay that uses extracted gene-proteins in a cell-free assay. Measurements were taken 16 hours after chemical dosing in a 96-well plate.NVS_NR_hGR is one of one assay component(s) measured or calculated from the NVS_NR_hGR assay. It is designed to make measurements of radioligand binding, a form of binding reporter, as detected with scintillation counting signals by Filter-based radiodetection technology.Data from the assay component NVS_NR_hGR was analyzed into 1 assay endpoint. This assay endpoint, NVS_NR_hGR, was analyzed in the positive analysis fitting direction relative to DMSO as the negative control and baseline of activity. Using a type of binding reporter, loss-of-signal activity can be used to understand changes in the binding as they relate to the gene NR3C1. Furthermore, this assay endpoint can be referred to as a primary readout, because the performed assay has only produced 1 assay endpoint. To generalize the intended target to other relatable targets, this assay endpoint is annotated to the nuclear receptor intended target family, where the subfamily is steroidal.
Sequence of Glucocorticoid receptor (Homo sapiens) (P04150 whole entry, looked up): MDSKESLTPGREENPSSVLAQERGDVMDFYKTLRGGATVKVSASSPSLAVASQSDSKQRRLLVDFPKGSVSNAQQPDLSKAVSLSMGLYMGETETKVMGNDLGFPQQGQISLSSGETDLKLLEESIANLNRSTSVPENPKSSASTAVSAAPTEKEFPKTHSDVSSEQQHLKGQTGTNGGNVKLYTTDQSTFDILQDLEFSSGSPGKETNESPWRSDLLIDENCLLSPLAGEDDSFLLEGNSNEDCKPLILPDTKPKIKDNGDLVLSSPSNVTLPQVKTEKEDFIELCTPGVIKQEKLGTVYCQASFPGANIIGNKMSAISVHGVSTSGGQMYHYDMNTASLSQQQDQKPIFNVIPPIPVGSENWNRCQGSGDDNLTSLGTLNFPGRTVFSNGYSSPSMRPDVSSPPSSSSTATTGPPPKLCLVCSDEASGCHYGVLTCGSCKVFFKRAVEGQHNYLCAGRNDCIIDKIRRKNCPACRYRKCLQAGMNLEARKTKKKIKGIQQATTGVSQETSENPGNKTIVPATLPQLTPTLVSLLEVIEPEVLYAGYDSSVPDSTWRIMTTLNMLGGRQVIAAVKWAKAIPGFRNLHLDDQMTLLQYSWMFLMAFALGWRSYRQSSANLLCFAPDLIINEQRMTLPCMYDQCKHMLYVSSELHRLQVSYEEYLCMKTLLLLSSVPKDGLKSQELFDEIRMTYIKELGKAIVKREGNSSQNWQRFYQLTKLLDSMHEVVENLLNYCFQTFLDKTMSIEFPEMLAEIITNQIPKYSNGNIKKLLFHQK
Binding assays used specific radioligands (tritiated, iodinated) with non-radioactive competitive displacement ligands in agonist or antagonist protocols (as indicated) and various reference compounds and inhibitors to titrate specific binding to receptors and transporters. Most enzyme assays (CYPs, kinases, phosphatases, proteases, HDACs) used recombinant protein and specific substrates (fluorescence mostly, some colorimetric and radioactive) and inhibitors, followed by a biochemical separation of substrate and product. All assays for the biochemical HTS were initially run in duplicate at a single concentration (10 uM for CYP450 assays and 25 uM for all others). […] Each assay was run with positive and negative controls, and concurrent controls on every plate. The follow-up (secondary) screen tested active chemical-pairs in concentration series, as well as a few additional assays not tested in the primary screen, some selected negative inactives, and several cases re-run in the concentration series for confirmatory purposes.

The target of test [8] is Retinoic acid receptor alpha (Homo sapiens) (UniProt P10276). As to the kind of experiment: NVS_NR_hRAR_Antagonist: NovaScreen (NVS) Nuclear Receptor Binding Assay for human Retinoic Acid Alpha Receptor Antagonism (RAR) (AID 2283358). The method in brief:
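Cell-free TR-FRET binding assay on extracted receptor protein, run in antagonist mode; signal read 2 hours after chemical dosing. Loss of signal was fitted relative to DMSO baseline. Screened at 25 uM in duplicate, actives followed up in concentration series.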

The target in test [9] is rat Androgen Receptor (AR), Ar (gene 24208) (UniProt P15207). Put plainly: NVS_NR_rAR: NovaScreen (NVS) Nuclear Receptor Binding Assay for rat Androgen Receptor (AR) (AID 2283366). Summed up: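 Cell-free radioligand binding on extracts of prostate from testosterone-pretreated rats, read by filter-based scintillation counting 18 h after dosing. Loss of bound signal fitted positively versus DMSO; primary screen in duplicate at 25 uM, actives followed up in concentration series.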

Sequence of Nuclear receptor subfamily 1 group I member 2 (Homo sapiens) (O75469 whole entry, looked up): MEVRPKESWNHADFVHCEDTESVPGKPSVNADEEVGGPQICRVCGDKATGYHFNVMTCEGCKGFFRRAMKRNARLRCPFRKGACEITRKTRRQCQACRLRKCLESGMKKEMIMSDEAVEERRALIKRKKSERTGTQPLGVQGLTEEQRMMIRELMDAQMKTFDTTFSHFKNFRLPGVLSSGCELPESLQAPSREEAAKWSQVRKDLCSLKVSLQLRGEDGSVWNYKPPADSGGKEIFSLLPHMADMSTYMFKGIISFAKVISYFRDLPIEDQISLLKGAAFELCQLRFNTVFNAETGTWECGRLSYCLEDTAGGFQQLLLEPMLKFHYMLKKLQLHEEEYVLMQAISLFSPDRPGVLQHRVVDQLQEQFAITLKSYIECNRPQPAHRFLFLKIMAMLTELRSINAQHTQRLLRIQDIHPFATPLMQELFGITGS
Sequence of Estrogen receptor (Homo sapiens) + Estrogen receptor beta (Homo sapiens) (P03372 whole entry, looked up, the tested form may be a part): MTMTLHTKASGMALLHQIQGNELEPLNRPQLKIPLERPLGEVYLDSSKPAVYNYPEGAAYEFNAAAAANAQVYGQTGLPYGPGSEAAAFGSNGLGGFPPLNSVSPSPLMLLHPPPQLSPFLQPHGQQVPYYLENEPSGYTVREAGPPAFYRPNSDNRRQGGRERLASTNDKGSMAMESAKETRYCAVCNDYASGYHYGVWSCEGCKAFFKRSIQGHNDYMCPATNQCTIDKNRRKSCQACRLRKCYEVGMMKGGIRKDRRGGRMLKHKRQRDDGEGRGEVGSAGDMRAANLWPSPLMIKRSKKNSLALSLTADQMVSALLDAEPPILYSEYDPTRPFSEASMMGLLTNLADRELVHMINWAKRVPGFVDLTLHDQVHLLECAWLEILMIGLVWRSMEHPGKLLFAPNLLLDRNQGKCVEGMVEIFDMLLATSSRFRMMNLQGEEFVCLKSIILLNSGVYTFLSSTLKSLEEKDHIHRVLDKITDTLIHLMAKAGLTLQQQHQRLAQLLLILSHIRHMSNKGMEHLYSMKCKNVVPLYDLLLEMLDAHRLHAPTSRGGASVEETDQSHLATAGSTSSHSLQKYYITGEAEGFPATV
Sequence of Estrogen receptor (Homo sapiens) + Estrogen receptor beta (Homo sapiens) (Q92731 whole entry, looked up, the tested form may be a part): as the sequence (Q92731 whole entry, looked up, the tested form may be a part) above
Sequence of human Thyroid Receptor Alpha (TRa), THRA (gene 7067) (P10827 whole entry, looked up): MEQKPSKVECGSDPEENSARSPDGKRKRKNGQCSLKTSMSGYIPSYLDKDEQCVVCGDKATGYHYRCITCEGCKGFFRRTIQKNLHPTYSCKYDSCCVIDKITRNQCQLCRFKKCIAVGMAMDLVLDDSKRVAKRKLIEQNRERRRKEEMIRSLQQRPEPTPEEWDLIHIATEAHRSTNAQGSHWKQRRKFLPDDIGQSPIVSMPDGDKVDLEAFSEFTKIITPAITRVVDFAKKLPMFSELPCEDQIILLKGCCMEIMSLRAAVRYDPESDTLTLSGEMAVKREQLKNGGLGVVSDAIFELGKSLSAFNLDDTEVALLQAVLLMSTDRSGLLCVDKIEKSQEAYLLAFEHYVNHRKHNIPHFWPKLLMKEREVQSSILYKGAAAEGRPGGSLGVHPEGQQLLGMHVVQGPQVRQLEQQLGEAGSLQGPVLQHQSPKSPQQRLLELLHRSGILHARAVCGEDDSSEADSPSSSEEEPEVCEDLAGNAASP
Sequence of PGR (gene 5241) (P06401 whole entry, looked up): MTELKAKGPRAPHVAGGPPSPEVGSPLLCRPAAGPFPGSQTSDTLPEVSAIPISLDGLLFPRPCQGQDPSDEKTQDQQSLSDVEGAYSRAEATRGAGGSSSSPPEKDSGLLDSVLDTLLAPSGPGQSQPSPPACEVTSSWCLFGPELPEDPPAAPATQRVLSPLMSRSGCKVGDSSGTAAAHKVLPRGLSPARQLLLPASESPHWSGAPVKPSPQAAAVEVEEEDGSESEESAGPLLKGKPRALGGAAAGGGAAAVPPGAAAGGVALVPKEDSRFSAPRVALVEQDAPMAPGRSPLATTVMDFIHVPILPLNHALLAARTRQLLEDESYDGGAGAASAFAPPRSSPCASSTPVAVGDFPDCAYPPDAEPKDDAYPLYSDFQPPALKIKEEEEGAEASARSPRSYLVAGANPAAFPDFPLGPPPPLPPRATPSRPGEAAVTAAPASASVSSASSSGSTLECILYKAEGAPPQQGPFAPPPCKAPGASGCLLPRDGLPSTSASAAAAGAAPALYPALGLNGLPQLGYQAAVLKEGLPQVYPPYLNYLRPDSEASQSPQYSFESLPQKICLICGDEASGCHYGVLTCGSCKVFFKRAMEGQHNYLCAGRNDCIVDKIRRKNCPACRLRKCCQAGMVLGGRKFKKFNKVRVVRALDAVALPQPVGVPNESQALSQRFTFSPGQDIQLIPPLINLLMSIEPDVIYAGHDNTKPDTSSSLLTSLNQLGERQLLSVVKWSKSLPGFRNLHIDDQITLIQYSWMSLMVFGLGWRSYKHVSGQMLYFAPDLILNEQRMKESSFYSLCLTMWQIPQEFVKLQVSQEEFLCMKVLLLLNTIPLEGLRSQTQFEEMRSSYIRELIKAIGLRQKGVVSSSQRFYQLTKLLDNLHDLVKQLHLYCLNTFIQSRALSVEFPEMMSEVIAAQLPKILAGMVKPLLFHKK
Sequence of Retinoic acid receptor alpha (Homo sapiens) (P10276 whole entry, looked up): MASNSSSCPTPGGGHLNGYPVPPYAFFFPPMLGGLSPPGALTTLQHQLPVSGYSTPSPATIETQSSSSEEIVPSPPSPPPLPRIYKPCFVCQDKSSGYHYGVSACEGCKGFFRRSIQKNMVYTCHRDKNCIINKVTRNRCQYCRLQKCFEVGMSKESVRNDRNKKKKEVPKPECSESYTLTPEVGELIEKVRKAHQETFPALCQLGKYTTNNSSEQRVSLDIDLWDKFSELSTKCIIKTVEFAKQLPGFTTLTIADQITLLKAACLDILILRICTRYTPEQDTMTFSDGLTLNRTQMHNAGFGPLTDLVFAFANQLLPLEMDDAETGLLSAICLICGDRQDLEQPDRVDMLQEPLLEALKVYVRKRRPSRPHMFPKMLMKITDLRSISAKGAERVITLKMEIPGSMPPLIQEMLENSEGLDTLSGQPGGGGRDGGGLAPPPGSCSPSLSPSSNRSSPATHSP

Consider `COc1cc(OC)nc(NC(=O)NS(=O)(=O)c2ncccc2C(=O)N(C)C)n1`, for which the result in test [1], in test [2] and in [3] was inactive.
With `CNC(=O)O/N=C/C(C)(C)S(C)=O` (stereo not drawn), the result in test [1] and in test [2] was inactive.
As a reminder, the AC50 is the concentration giving half of the maximal activity seen. As for `Fc1ccc(C2(Cn3cncn3)OC2c2ccccc2Cl)cc1` (stereo not drawn), the concentration at half-maximal activity (AC50) in [1] was 27.3 µM (active); in [2], 14.9 µM (active). Moreover, the outcome in test [3] was inactive.
For `CCOP(=S)(OCC)Oc1nc(Cl)c(Cl)cc1Cl`, in that order: 61.5 µM (active), 58.9 µM (active) and “inactive”.
For `CC(C#N)CCC#N` (stereo not drawn), the outcome in [1], in test [2] and in [3] was inactive.
With `C=CC#N`, the outcome in test [1], in test [2] and in [3] was inactive.
Take `Cc1ccc2ccccc2c1C`: the result in [1] and in [2] was inactive.
Regarding `BrCCBr`, the result in [1] and in test [2] was inactive.
As for `N#CN=C(N)N`, the result in [1] and in [2] was inactive.
As to `C=C(C)C#N`, the outcome in test [1] and in test [2] was inactive.
With `NNC(=S)NN`, the outcome in [1], in test [2] and in test [3] was inactive. For the same compound, the half-maximal activity concentration (AC50) in [4] is 25.4 µM (active).
Regarding `CCOP(=S)(OCC)SCSP(=S)(OCC)OCC`, the half-maximal activity concentration (AC50) in [1] was 9.13 µM (active); in [2] it was 14.7 µM (active). In test [3], the compound was classed as inactive.
As for `Cl/C=C\C[N+]12CN3CN(CN(C3)C1)C2`, the half-maximal activity concentration (AC50) in test [1] is 11.6 µM (active). The call in test [2] was inactive.
Consider `C=C(C)C(=O)[O][Sn]([CH2]CCC)([CH2]CCC)[CH2]CCC`, for which the outcome in [1], in test [2], in test [5] and in test [3] was inactive. Further, the AC50 is 3.42 µM (active) in test [6] and 1.15 µM (active) in test [7].
With `Clc1ccc(COC(Cn2ccnc2)c2ccc(Cl)cc2Cl)cc1` (stereo not drawn), the concentration at half-maximal activity (AC50) is 11.8 µM (active) in test [1]; 16.2 µM (active) in test [8]; 39.8 µM (active) in test [5]; 2.3 µM (active) in [7]; 9.83 µM (active) in test [3]; 6.9 µM (active) in test [9]. The call in test [2] and in test [4] was inactive.
On to `Clc1ccc(C2(Cn3cncn3)CC(Br)CO2)c(Cl)c1` (stereo not drawn), for which the concentration at half-maximal activity (AC50) in test [1] is 56.4 µM (active); in [7] it was 6.23 µM (active); in test [3], 19.8 µM (active). For the same compound, the call in test [2] and in test [4] was inactive.
